# ± gives the standard deviation of the averaged measurements. Whole data set: some 25,000 sequences, median “ln(normalized median fluorescence intensity)” near 8.6, cut for the highest 2% near 10. This is one part of a sample in which the highest values are shown more often than they occur.
# Test system: PfAP2-EXP AP2 domain (GST-tagged)
# Assay: gcPBM binding intensity (ln(normalized median fluorescence intensity)); higher = stronger DNA binding
# Procedure, shortened: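 Alexa488 anti-GST antibody, scanned at 488 nm, detected GST-tagged P. falciparum DNA-binding domains that had been expressed in E. coli and incubated for 1 h on an Agilent 4 × 180k array. The array carried primer-extended double-stranded 36-bp intergenic genomic probes and negative controls. Binding intensity is the highest Masliner-normalised natural-log median intensity across replicate spots of either orientation of each probe.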
row,Sequence,gcPBM binding intensity (ln)
1,AAAACACAAAAAAAATGTACACATATATATATATAT [XGTACX_site8509],10 ± 0.38
2,AATATATTTTAATACACACACACATATATATATATA [CACACA_site5969],10.3 ± 0.34
3,TAAATACATAAATACACACACATATATTATATATAT [CACACA_site4310],8.62 ± 0.14
4,ATATATAATCATCACACATGCAGCCCTGATGAAAAA [TGCATGCA_site687],8.77 ± 0.38
5,TTGTATTATTATGTTGCACACATTTTATATAAAATA [CACACA_site3641],9.06 ± 0.31
6,TTTTTTTTTTTGTTCACACATATACTTTTATTTTGG [CACACA_site4250],8.72 ± 0.47
7,AAAAAAAAAAAAAAAACACACATATATATATATATA [CACACA_site2436],10.4 ± 0.11
8,TATGTAATGTTTACAACACACAAATTATAAATACAA [CACACA_site1771],8.38 ± 0.4
9,TATATATACATACATACACACATATATATATATATT [CACACA_site4110],8.71 ± 0.4
10,TGCATATACGCAAGCACACATATATATATATATATA [CACACA_site1069],10.2 ± 0.51
11,AGCCTCGGGGTCATATATATATATATATATATATAT [CACACA_negctrl_site512],10.2 ± 0.53
12,TATATATCTATATATTGTACATATGTTTGTATGTGT [XGTACX_site7420],8.54 ± 0.29
13,TTATTAATATTGCATGCACACTATATAATAATTGAA [CACACA_site8258],10.11 ± 0.057
14,GTTTGATAACACCTACAAACTCTTTTTTTTTTTTTT [CACACA_negctrl_site1134],8.41 ± 0.53
15,AAGAAATAAATACATACACACATATATATATATATA [CACACA_site3362],10 ± 0.34
16,CATAAACTTTATAACACACACTTATAAATATAAATA [CACACA_site6646],8.41 ± 0.4
17,TGTTCATTTATTTACTTACACACTTTATATATGTGG [CACACA_site1410],8.79 ± 0.53
18,ATATTATATATATACACACACACATGCATGCACCTA [CACACA_site106],10.07 ± 0.099
19,ATATAAAAAAAAAATTGTACAAAAATATATACATAT [XGTACX_site469],8.53 ± 0.42
20,AAGAAAAGTAAATATGCATGTAGGGTAGGTTATTTT [TGCATGCA_site46],8.94 ± 0.23
21,TATGTAACCTGTTTTACACACCCCCACCCCCCTCTT [CACACA_site319],10.3 ± 0.17
22,AATTATCAAAGTCTATACATACATACATACATACAT [GTGCAC_negctrl_site243],8.95 ± 0.23
23,TATATATACATATACACACATACGTACATACATATA [CACACA_site3585],8.75 ± 0.31

row,Sequence,gcPBM binding intensity (ln)
1,CTTCCTTAGGAATGTACACACATATATAATATGTTG [CACACA_site461],8.53 ± 0.4
2,TTAAAAAAAAAACACACACACATACACATATATATA [CACACA_site3299],8.77 ± 0.33
3,ATAAAATAAAATTGGTGTACTTTTGATAAAATAAAA [XGTACX_site4264],8.24 ± 0.28
4,AGAGGCCAGCTTTCTCTTCTAAACATGTACAAAAAT [GTGCAC_negctrl_site98],8.63 ± 0.49
5,ATTATGTGCCAATACACACACACATATATATATATA [CACACA_site468],9.91 ± 0.44
6,CCCCCCCACGAACACACACACATACATACCACATAT [CACACA_site7149],10.41 ± 0.028
7,AGAGAAGAAAACAAAACACACACATATATCTTAATA [CACACA_site8699],8.63 ± 0.71
8,TATAATAATATTATAGTGCATATTATTTATATATAA [GTGCAC_site9820],8.22 ± 0.2
9,AAGAACAGAACGTACACACACATATATATATATATA [CACACA_site3457],10.2 ± 0.23
10,ATGTATGTATATACTTGTACATATTCATATTAGTAT [XGTACX_site1118],8.45 ± 0.35
11,AAAAATTTTATATTCACACACATATATATATATATA [CACACA_site624],10.2 ± 0.42
12,ATGTAAATACATATATGTACACAAATATATATATAT [XGTACX_site3537],9.8 ± 0.35
13,TACATATATTATTGCACACATATAAAATACCCCCAA [CACACA_site3895],9.55 ± 0.52
14,CATATATATATATATACACACATATATATTTTCTTT [CACACA_site1457],8.69 ± 0.15
15,AGGATATGCAGACACACACACATATAGATTTATATA [CACACA_site7100],8.41 ± 0.48
16,TATATACATAAACACACACACACATATATATATATA [CACACA_site8707],10.2 ± 0.29
17,ATATTTTTAGATTCAGAAAAAAGATTCAACTTACTC [CACACA_negctrl_site1357],8.25 ± 0.45
18,CCTTTTTTGTTTTATGCACACCATATAACCAAGGCT [CACACA_site7893],8.98 ± 0.18
19,TTTTGGTTAATTCCCCCCATTACATTATGTCATGTC [CACACA_negctrl_site229],10.185 ± 0.007
20,GTATTCTACAGACACATACACACATATATATATATA [CACACA_site3427],10.1 ± 0.22
21,TATTACACATATTATACACACATATATTATATATAT [CACACA_site4951],8.69 ± 0.25
22,TACAAAAGCGATACGGCACACATTTCCTGTTTAAAT [CACACA_site2746],8.74 ± 0.33
